Results: the supplement of paper PMC11219838
Unmarked numbers belong to inactive results.

Tests used:
Settings in all cases: 60 µM; 5 days; temperature: 20 °C
Meloidogyne hapla J2 = assay: proportion of mobile M. hapla J2 relative to DMSO control (fraction of DMSO control); higher = more viable, less nematicidal, active = 0.7 or less
Outline: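 About 25 M. hapla J2 were placed in each well of a 96-well plate in distilled water, and compound was pinned in to a final 60 µM with 0.6% v/v DMSO. The sealed plates were shaken at 200 rpm at 20 °C for 5 days, after which 2 µL of 1 M NaOH went into each well. Mobility was then scored under the microscope and divided by the mean value from DMSO-only wells on the same plate. Each plate held eight such DMSO wells, and two biological replicates were averaged.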

[1] = test system: Caenorhabditis elegans dauer (daf-2(e1370)); assay: proportion of mobile C. elegans dauer larvae relative to DMSO control (fraction of DMSO control); higher = more viable, less nematicidal, active = 0.63 or less; extreme values may be limits of the assay
Outline: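 The proportion of mobile worms, relative to DMSO wells, was scored by dissection microscope and averaged over two biological replicates. Worms were C. elegans dauers, about 20 per well in liquid NGM in 96-well plates, generated from synchronized larvae on MYOB plates with E. coli OP50 at 25 °C for 48 h. They were treated with compound pinned to 60 µM final (0.6% v/v DMSO) and kept in sealed plates shaken at 200 rpm for 5 days at 20 °C.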

Ditylenchus dipsaci = assay: proportion of mobile D. dipsaci (mixed stage) relative to DMSO control (fraction of DMSO control); higher = more viable, less nematicidal, active = 0.86 or less; extreme values may be limits of the assay
Outline: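 Ditylenchus dipsaci nematodes were cultured on pea plants in Gamborg B-5 agar, then extracted into water through a filter funnel, and roughly 20 worms in distilled water were placed in each well of a 96-well plate. Compound was pinned in to a final concentration of 60 µM (0.6% v/v DMSO), and the sealed plates were shaken at 200 rpm for 5 days at 20 °C. Mobile worms were counted under the microscope after 2 µL of 1 M NaOH was added. Mobility is given relative to DMSO controls as the mean of two biological replicates.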

Structure (SMILES) | proportion of mobile M. hapla J2 (Meloidogyne hapla J2) | proportion of mobile C. elegans dauer larvae [1] | proportion of mobile D. dipsaci (Ditylenchus dipsaci)
COc1ccc(CCC(=O)Nc2ccc(-c3noc(-c4ccc(F)cc4)n3)cc2)cc1 | 0.746 | 1 | 1
c1ccc(-c2noc(COc3cccc4ccccc34)n2)nc1 | 0.936 | 1 | 1
CCc1nnc(NC(=O)CSc2nnc(-c3ccc(Cl)cc3Cl)o2)s1 | 0.875 | 1 | 1
CC(C)Oc1ccc(-c2nc(-c3cccnc3)no2)cc1 | 0.899 | 0 (active) | 0.675 (active)
Cc1ccc(-c2nnc(SCc3ccccc3Cl)o2)cc1 | 0.964 | 1 | 1
Cc1cc(OCc2nc(-c3ccccn3)no2)cc(C)c1Cl | 1.05 | 1 | 1
COc1cccc(-c2noc(COc3ccc(Br)cc3)n2)c1 | 0.942 | 1 | 1
Cc1ccc(C)c(-c2nc(-c3cccnc3)no2)c1 | 1.06 | 0.727 | 1
Cc1ccccc1-c1nnc(SCc2ccc(F)cc2)o1 | 0.939 | 1 | 1
COc1cccc(-c2noc(COc3ccc4ccccc4c3)n2)c1 | 1.04 | 1 | 1
O=C(CSc1nnc(-c2cccc3ccccc23)o1)Nc1cccc(F)c1 | 0.999 | 1 | 1
COc1ccc(-c2nnc(SCc3cccc(C#N)c3)o2)cc1 | 0.785 | 1 | 1
Clc1ccccc1OCc1nc(-c2ccc(Br)cc2)no1 | 1.02 | 1 | 1
Clc1ccc(-c2nc(-c3ccncc3)no2)c(Cl)c1 | 0.942 | 1 | 1
CCOc1cc(-c2nc(-c3ccc(C)nc3OC)no2)cc(OCC)c1OCC | 0.628 (active) | 1 | 1
COc1ccc(CCC(=O)Nc2ccc(-c3noc(-c4ccccc4C)n3)cc2)cc1 | 0.791 | 1 | 1
Cc1ccc(-c2noc(COc3cc(C)cc(C)c3)n2)cc1 | 1.02 | 1 | 1
O=C(CSc1nnc(-c2ccccc2Cl)o1)NCc1ccccc1 | 1.04 | 1 | 1
COc1ccc(-c2noc(-c3ccccc3C(=O)Nc3ccc(NC(C)=O)cc3)n2)cc1 | 0.923 | 1 | 1
Brc1ccc(-c2noc(-c3ccco3)n2)o1 | 0.801 | 0.391 (active) | 1
Clc1ccccc1OCc1nc(-c2ccccn2)no1 | 1 | 1 | 1
Cc1ccc(NC(=O)CSc2nnc(-c3ccncc3)o2)cc1Cl | 0.939 | 1 | 1
Cc1ccc(-c2noc(-c3cc(C)cc(C)c3)n2)cc1 | 0.719 | 1 | 1
Cc1cc(OC(C)c2nc(-c3cccnc3)no2)ccc1Cl (stereo not drawn) | 0.862 | 1 | 1
COc1cccc(-c2noc(-c3cccc(F)c3)n2)c1 | 1.01 | 1 | 1
Cc1ccc(Cl)cc1NC(=O)CSc1nnc(-c2ccncc2)o1 | 0.913 | 1 | 1

Structure (SMILES) | proportion of mobile M. hapla J2 (Meloidogyne hapla J2) | proportion of mobile C. elegans dauer larvae [1] | proportion of mobile D. dipsaci (Ditylenchus dipsaci)
CCCCSc1nnc(-c2ccc(Br)cc2)o1 | 1 | 0.5 (active) | 0.842 (active)
COc1ccc(Br)cc1-c1noc(-c2ccncc2)n1 | 0.759 | 1 | 1
Clc1ccccc1-c1noc(COc2ccc(Br)cc2)n1 | 1.05 | 1 | 1
Cc1ccc(NC(=O)CSc2nnc(-c3ccccc3)o2)c(C)c1 | 0.951 | 1 | 1
O=C(CSc1nnc(-c2cccc(Br)c2)o1)c1ccc2c(c1)CCCC2 | 0.967 | 1 | 1
COc1cccc(-c2noc(COc3ccc(C(C)C)cc3)n2)c1 | 0.968 | 1 | 1
O=C(Nc1cccnc1)c1ccccc1-c1nc(-c2ccc(Cl)cc2)no1 | 0.934 | 1 | 1
COc1ccc(-c2noc(COc3ccc(Cl)cc3C)n2)cc1 | 0.94 | 1 | 1
O=C(CSc1nnc(-c2ccccc2)o1)Nc1ccccc1F | 0.85 | 1 | 1
COc1ccc(OCc2nc(-c3cccc(Br)c3)no2)cc1 | 1 | 1 | 1
N#Cc1ccc(CSc2nnc(-c3ccccc3)o2)cc1 | 0.798 | 1 | 1
FC(F)(F)c1cccc(-c2noc(-c3cccnc3)n2)c1 | 0.813 | 1 | 0.914
CCc1ccc(C(=O)Nc2ccccc2-c2nc(-c3ccncc3)no2)cc1 | 1 | 1 | 1
FC(F)(F)c1cccc(-c2noc(-c3ccccc3Cl)n2)c1 | 1.04 | 1 | 1
Cc1ccc(OC(C)c2nc(-c3cccnc3)no2)cc1 (stereo not drawn) | 1.03 | 1 | 1
Clc1ccccc1-c1noc(-c2ccncc2)n1 | 0.953 | 1 | 1
COc1cccc(-c2noc(-c3ccccc3C)n2)c1 | 1.06 | 1 | 1
COC(=O)c1ccc(CSc2nnc(-c3ccncc3)o2)cc1 | 0.999 | 1 | 1
O=C(CSc1nnc(-c2ccccc2)o1)Nc1ccc2ccccc2c1 | 1.01 | 1 | 1
CCNC(=O)c1ccccc1-c1nc(-c2ccccc2)no1 | 0.908 | 1 | 1
CCOc1ccccc1-c1nc(-c2ccc(NC(=O)CCc3ccc(OC)cc3)cc2)no1 | 0.918 | 1 | 1
Cc1ccccc1-c1noc(COc2ccc(Cl)cc2Cl)n1 | 1.02 | 1 | 1
COc1ccccc1CC(=O)Nc1ccc(-c2noc(-c3ccc(Cl)cc3)n2)cc1 | 0.938 | 1 | 1
COc1ccccc1OCc1nc(-c2ccccc2)no1 | 0.973 | 1 | 1
CCCCC(=O)Nc1ccccc1-c1nc(-c2cccnc2)no1 | 1.01 | 1 | 1
